Source: PubChem BioAssay
Several values for one entry are separate records, joined by “and”; a condition that tells them apart may be missing. Equal values may be shown once. Where a structure was tested more than once in an assay, its records may differ in their call. Activity calls are given as the source filed them. Unless noted, how the calls were made is not given here.

Key:
[1] = compounds altering circadian rhythm period length – cell-based, LOPAC library, luminescence reporter (AID 2774); conditions: circadian reporter cells, at 7 µM, actives lie on both sides;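 further: values are relative to mean of DMSO wells on each plate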
[2] = P. berghei load reduction in hepatocytes – cell-based, HepG2, luciferase luminescence, HepG2 viability, primary screen (AID 624349; in the data active means parasite load remaining mostly below about 12%, no sharp cut-off; inactive means mostly above about 10%;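 further: 100% = mean of DMSO negative control wells on the same plate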); conditions: P. berghei liver stage in HepG2, luciferase luminescence, concentration not given here; parasite load remaining: stronger effect = lower value; viability: measured here: HepG2 viability without parasites
[3] = test system: Hepatitis C virus NS3 helicase; assay: blockers of NS3h binding to ssDNA – biochemical, fluorescence polarization, LOPAC1280 library, primary screen (AID 687035; in the data active means inhibition above about 37%); conditions: Purified HCV NS3 helicase, Cy5-dT15 ssDNA binding fluorescence polarization; stronger effect = higher value; concentration not given here
[4] = compounds altering Cy5-DNA-NS3h complex signal – biochemical, LOPAC1280, artefact control for HCV NS3 helicase inhibitor project (AID 687037); conditions: Cy5-DNA-NS3h complex fluorescence interference counterscreen
[5] = signal quenchers or enhancers, Cy5 substrate/SSB – biochemical, NIH Clinical Collection, E. coli SSB, artefact control for HCV NS3 helicase inhibitor project (AID 743268); conditions: Cy5-oligo bound E. coli SSB, fluorescence interference
[6] = test system: Hepatitis C virus NS3 helicase; assay: blockers of NS3h binding to DNA – biochemical, fluorescence polarization, NIH Clinical Collection, primary screen (AID 743270); conditions: NS3 helicase binding to Cy5-dT15 DNA, stronger effect = higher value, concentration not given here
[7] = target: Single-stranded DNA-binding protein (Escherichia coli (strain K12)) (UniProt P0AGE0); assay: SSB-ssDNA binding inhibitors – biochemical, fluorescence polarization, NIH Clinical Collection, counter-screen for HCV NS3 helicase inhibitor project (AID 743271; in the data active means inhibition above about 28%); conditions: E. coli SSB-DNA binding, stronger effect = higher value, concentration not given here
[8] = compounds distorting NS3 helicase fluorescence signal – biochemical, NIH Clinical Collection, artefact control for HCV NS3 helicase inhibitor project (AID 743272); conditions: fluorescence interference counterscreen, HCV NS3 helicase assay; stronger effect = lower value;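 further: HCV NS3 helicase with a Cy5 labelled single stranded DNA probe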
[9] = test system: Neuropilin-2 / VEGF-C interaction (human); assay: small molecules blocking Neuropilin-2/VEGF-C interaction – biochemical, microplate binding format, z-score (AID 743281); conditions: microplate NRP2/VEGF-C binding assay; stronger effect = lower value
[10] = Wnt pathway potentiators raising nuclear beta-catenin – imaging, WNT3A-conditioned medium, mouse C2C12, NPC library, primary screen (AID 1117326; in the data active means nuclear beta-catenin stimulation mostly above about 4.2%, no sharp cut-off; inactive means mostly below about 10%); conditions: stronger effect = higher value
[11] = compounds altering viability of human ES cells (AID 493140); conditions: human embryonic stem cell survival screen; stronger effect = higher value;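 further: cells exposed to compounds for four days before counting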

## CCOC(=O)c1ncn2c1CN(C)C(=O)c1cc(F)ccc1-2
[1]
  period change: -0.15 h (inactive)
[2]
  parasite load remaining: 6.63% (inactive) and 66.3% (inactive)
  viability: 73.1% and 107%
[3]
  inhibition: -4% (inactive)
[4]
  fluorescence ratio (interference): 1 (inactive)
[5]
  fluorescence ratio: 1.05 (inactive)
[6]
  inhibition: 1.98% (inactive)
[7]
  inhibition: -0.1% (inactive)
[8]
  fluorescence ratio: 0.99 (inactive)
[9]
  z-score: -0.197 (inactive)
[10]; at 10 µM
  nuclear beta-catenin stimulation: 0.8% (inactive)
[10]; stimulation, at 2 µM
  nuclear beta-catenin stimulation: -0.7%

## NC(=O)OCC(COC(N)=O)c1ccccc1
[1]
  period change: -0.105 h (inactive)
[2]
  parasite load remaining: 83.2% (inactive) and 111% (inactive)
  viability: 105% and 75.3%
[3]
  inhibition: -1% (inactive)
[4]
  fluorescence ratio (interference): 1 (inactive)
[5]
  fluorescence ratio: 1.05 (inactive)
[6]
  inhibition: -2.77% (inactive)
[7]
  inhibition: -3.18% (inactive)
[8]
  fluorescence ratio: 0.9 (inactive)
[9]
  z-score: 0.0538 (inactive)
[10]; at 10 µM
  nuclear beta-catenin stimulation: -1.9% (inactive)
[10]; stimulation, at 2 µM
  nuclear beta-catenin stimulation: 0%

## Cc1cnc(NC(=O)C2=C(O)c3ccccc3S(=O)(=O)N2C)s1
[1]
  period change: -0.06 h (inactive)
[3]
  inhibition: -4% (inactive)
[4]
  fluorescence ratio (interference): 1 (inactive)
[10]; at 10 µM
  nuclear beta-catenin stimulation: 2% (inactive)
[10]; stimulation, at 2 µM
  nuclear beta-catenin stimulation: -0.5%

## C[C@]12CC[C@@H]3c4ccc(O)cc4CC[C@H]3[C@@H]1C[C@@H](O)[C@@H]2O
[11]
  survival: 7.75 (inactive)
[2]
  parasite load remaining: 68.5% (inactive) and 32.3% (inactive)
  viability: 70% and 67.5%
[10]; at 10 µM
  nuclear beta-catenin stimulation: 4.3% (inactive)
[10]; stimulation, at 2 µM
  nuclear beta-catenin stimulation: 3%

## Cc1cn([C@H]2C=C[C@@H](CO)O2)c(=O)[nH]c1=O
[1]
  period change: -0.14 h (inactive)
[2]
  parasite load remaining: 72.2% (inactive) and 110% (inactive)
  viability: 107% and 74.4%
[3]
  inhibition: -2% (inactive)
[4]
  fluorescence ratio (interference): 1 (inactive)
[5]
  fluorescence ratio: 1.04 (inactive) and 0.101 (active)
[6]
  inhibition: -3.56% (inactive) and -2.27% (inactive)
[7]
  inhibition: -0.87% (inactive) and -5.05% (inactive)
[8]
  fluorescence ratio: 0.98 (inactive) and 1.04 (inactive)
[9]
  z-score: 0.0189 (inactive)
[10]; at 10 µM
  nuclear beta-catenin stimulation: -0.2% (inactive)
[10]; stimulation, at 2 µM
  nuclear beta-catenin stimulation: 1.1%

## Brc1c(NC2=NCCN2)ccc2nccnc12
[1]
  period change: -0.1 h (inactive)
[2]
  parasite load remaining: 54.7% (inactive)
  viability: 94.9%
[3]
  inhibition: -3% (inactive)
[4]
  fluorescence ratio (interference): 1 (inactive)
[5]
  fluorescence ratio: 1.04 (inactive)
[6]
  inhibition: -5.91% (inactive)
[7]
  inhibition: -3.53% (inactive)
[8]
  fluorescence ratio: 0.99 (inactive)
[10]; at 10 µM
  nuclear beta-catenin stimulation: 0.3% (inactive)
[10]; stimulation, at 2 µM
  nuclear beta-catenin stimulation: -0.6%

## CN(C)CC[C@@H](c1ccc(Cl)cc1)c1ccccn1
[1]
  period change: -0.255 h (inactive)
[2]
  parasite load remaining: 51.2% (inactive)
  viability: 68.9%
[3]
  inhibition: -6% (inactive)
[4]
  fluorescence ratio (interference): 0.9 (inactive)
[5]
  fluorescence ratio: 0.95 (inactive)
[6]
  inhibition: -2.84% (inactive)
[7]
  inhibition: -2.76% (inactive)
[8]
  fluorescence ratio: 0.91 (inactive)
[9]
  z-score: 0.0729 (inactive)
[10]; at 10 µM
  nuclear beta-catenin stimulation: -1.2% (inactive)
[10]; stimulation, at 2 µM
  nuclear beta-catenin stimulation: 0.3%

## CC1CC(OC(=O)C(O)c2ccccc2)CC(C)(C)N1C (stereo not drawn)
[11]
  survival: 2.33 (inactive)
[2]
  parasite load remaining: 101% (inactive)
  viability: 101%
[10]; at 10 µM
  nuclear beta-catenin stimulation: -1.4% (inactive)
[10]; stimulation, at 2 µM
  nuclear beta-catenin stimulation: -0.1%

## Nc1ccc(S(=O)(=O)Nc2ccc(Cl)nn2)cc1
[11]
  survival: 5.17 (inactive)
[2]
  parasite load remaining: 128% (inactive) and 127% (inactive) and 54.3% (inactive)
  viability: 105% and 69.3% and 92.4%
[10]; at 10 µM
  nuclear beta-catenin stimulation: 3.3% (inactive)
[10]; stimulation, at 2 µM
  nuclear beta-catenin stimulation: 4.5%

## CC(C)(C(=O)c1cccnc1)c1cccnc1
[11]
  survival: 5 (inactive)
[2]
  parasite load remaining: 42.4% (inactive) and 90.8% (inactive) and 15.1% (inactive)
  viability: 102% and 94.8% and 117%
[5]
  fluorescence ratio: 1.03 (inactive)
[6]
  inhibition: 1.36% (inactive)
[7]
  inhibition: 1.05% (inactive)
[8]
  fluorescence ratio: 0.96 (inactive)
[10]; at 10 µM
  nuclear beta-catenin stimulation: 4.8% (inactive)
[10]; stimulation, at 2 µM
  nuclear beta-catenin stimulation: 1.3%

## CCCc1c(OCCCCc2nn[nH]n2)ccc(C(C)=O)c1O
[11]
  survival: 110 (inactive)
[2]
  parasite load remaining: 103% (inactive)
  viability: 65.9%
[5]
  fluorescence ratio: 1.03 (inactive)
[6]
  inhibition: 5.15% (inactive)
[7]
  inhibition: -3.18% (inactive)
[8]
  fluorescence ratio: 0.98 (inactive)
[9]
  z-score: 0.174 (inactive)
[10]; at 10 µM
  nuclear beta-catenin stimulation: 0.3% (inactive)
[10]; stimulation, at 2 µM
  nuclear beta-catenin stimulation: 1.2%

## CC1(C)O[C@@H]2C[C@H]3[C@@H]4CCC5=CC(=O)CC[C@]5(C)[C@@]4(F)[C@@H](O)C[C@]3(C)[C@]2(C(=O)CCl)O1
[11]
  survival: 5.5 (inactive)
[2]
  parasite load remaining: 116% (inactive)
  viability: 97.4%
[10]; at 10 µM
  nuclear beta-catenin stimulation: -0.6% (inactive)
[10]; stimulation, at 2 µM
  nuclear beta-catenin stimulation: 0.3%

## COc1cc(C)nc(-n2nc(C)cc2OC)n1
[11]
  survival: 33.2 (inactive)
[2]
  parasite load remaining: 32% (inactive) and 118% (inactive) and 64.4% (inactive)
  viability: 46.8% and 89.6% and 75.3%
[5]
  fluorescence ratio: 0.95 (inactive)
[6]
  inhibition: -0.22% (inactive)
[7]
  inhibition: 5.91% (inactive)
[8]
  fluorescence ratio: 0.88 (inactive)
[9]
  z-score: -0.659 (inactive)
[10]; at 10 µM
  nuclear beta-catenin stimulation: -1.3% (inactive)
[10]; stimulation, at 2 µM
  nuclear beta-catenin stimulation: -0.3%

## CCc1c(C)[nH]c2c1C(=O)C(CN1CCOCC1)CC2 (stereo not drawn)
[11]
  survival: 6.5 (inactive)
[2]
  parasite load remaining: 36.3% (inactive) and 102% (inactive)
  viability: 89.9% and 75.4%
[3]
  inhibition: -4% (inactive)
[4]
  fluorescence ratio (interference): 0.9 (inactive)
[5]
  fluorescence ratio: 1.09 (inactive)
[6]
  inhibition: -1.36% (inactive)
[7]
  inhibition: 1.81% (inactive)
[8]
  fluorescence ratio: 1.01 (inactive)
[10]; at 10 µM
  nuclear beta-catenin stimulation: -1.2% (inactive)
[10]; stimulation, at 2 µM
  nuclear beta-catenin stimulation: -0.2%

## CC(C)(C)NC(=O)[C@H]1CC[C@H]2[C@@H]3CC[C@H]4NC(=O)C=C[C@]4(C)[C@H]3CC[C@]12C
[11]
  survival: 7 (inactive)
[2]
  parasite load remaining: 85.8% (inactive) and 62.9% (inactive) and 31.1% (inactive)
  viability: 103% and 63% and 78%
[5]
  fluorescence ratio: 1.05 (inactive)
[6]
  inhibition: 0.4% (inactive)
[7]
  inhibition: -2.41% (inactive)
[8]
  fluorescence ratio: 1.02 (inactive)
[10]; at 10 µM
  nuclear beta-catenin stimulation: 5.2% (inactive)
[10]; stimulation, at 2 µM
  nuclear beta-catenin stimulation: 2%

## C[C@H](N)[C@H](O)c1cccc(O)c1
[11]
  survival: 28.4 (inactive)
[2]
  parasite load remaining: 9.16% (inactive) and 99.4% (inactive) and 51.4% (inactive)
  viability: 46.8% and 91.2% and 209%
[10]; at 10 µM
  nuclear beta-catenin stimulation: -0.7% (inactive)
[10]; stimulation, at 2 µM
  nuclear beta-catenin stimulation: -0.1%
